Measurements as given in PubChem BioAssay AID793 (The Scripps Research Institute Molecular Screening Center, 2007).
The campaign covered roughly 140,000 compounds. About 1,400 (1%) were called active. Shown is part of a subset that was picked to be rich in actives. Values without a mark were called inactive. Cut-off read from the data, not from the text of the source: active = inhibition above about 17%; inactive = the rest.

The compounds below were run against Neuropeptide Y receptor type 2 (Homo sapiens) (UniProt P49146) (assay: blockers of human neuropeptide Y Y2 receptor – cell-based, primary screen (AID 793;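 note: 0% = vehicle with agonist challenge and 100% = reference antagonist with challenge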)). Settings: NPY-Y2 expressing cells, antagonist mode; at 2.7 µM; active compounds read high.
Chain of Neuropeptide Y receptor type 2 (Homo sapiens) (P49146 whole entry, looked up): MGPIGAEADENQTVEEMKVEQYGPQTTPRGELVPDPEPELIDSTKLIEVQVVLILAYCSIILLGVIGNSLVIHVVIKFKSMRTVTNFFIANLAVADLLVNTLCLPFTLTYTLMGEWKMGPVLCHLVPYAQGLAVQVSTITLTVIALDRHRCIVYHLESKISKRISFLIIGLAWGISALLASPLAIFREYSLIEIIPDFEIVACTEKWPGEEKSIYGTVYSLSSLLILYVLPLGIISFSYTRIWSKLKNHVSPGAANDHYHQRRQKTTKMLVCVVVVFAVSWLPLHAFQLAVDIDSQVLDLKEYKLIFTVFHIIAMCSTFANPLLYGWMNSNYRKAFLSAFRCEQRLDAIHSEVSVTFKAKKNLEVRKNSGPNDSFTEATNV

Row | SMILES | inhibition
1 | COc1ccc(/C=C(/CC(=O)Nc2ccc(C)cc2)c2nc3ccccc3s2)cc1 | 3.93%
2 | Cc1cc(C(=O)N/N=C/c2cc([N+](=O)[O-])cc(C)c2O)n[nH]1 | 9.9%
3 | CN(C)CCCO/N=C(\c1ccccc1)c1ccncc1 | 0.64%
4 | N#Cc1c(N)nc2c3c(sc(=N)c2c1N)NC(=O)CC3c1ccccc1Cl (stereo not given) | 1.65%
5 | COc1cc(OC)c(NC(=O)c2ccc(Br)o2)cc1Cl | -1.32%
6 | Cc1cc(NC(=O)COC(=O)COc2ccc(Cl)cc2C)c([N+](=O)[O-])cc1C | 5.09%
7 | COc1ccc2[nH]c3c(=O)n(Cc4ccco4)cnc3c2c1 | 3.41%
8 | Cc1ccc(S(=O)(=O)NNC(=O)Nc2cccc3ccccc23)cc1 | 1.93%
9 | CN(C)S(=O)(=O)c1cc(NC(=O)CN2C(=O)NC3(CCCc4ccccc43)C2=O)ccc1Cl (stereo not given) | -4.1%
10 | COc1ccc(-c2nc3ccccc3n2CCC(C)C)cc1OC | 19.5% (active)
11 | CCCCNC(=O)c1onc(CSc2cccc(OC)c2)c1C(=O)O | 28% (active)
12 | COC(=O)c1cc2occc2n1Cc1nc(-c2ccccc2C)oc1C | 11.1%
13 | COC(=O)C(NC(=O)c1ccc(OC)cc1)(Nc1ncc(S(=O)(=O)c2ccc([N+](=O)[O-])cc2)s1)C(F)(F)F (stereo not given) | 0.75%
14 | Cc1cc(C(=O)OCC(=O)Nc2nnc(C(C)C)s2)c2ccccc2n1 | 4.1%
15 | Cc1ccc(C(C(=O)NCc2ccco2)N(CC2CCCO2)C(=O)Cn2nnc3ccccc32)cc1 (stereo not given) | 5.64%
16 | O=C(Nc1ccccc1N1CCCCC1)c1cccc(F)c1 | 8.36%
17 | Cc1ccc(S(=O)(=O)N(Cc2ccc(Cl)cc2)c2ccccc2C(=O)NCc2cccnc2)cc1 | 35% (active)
18 | CCCc1[nH]nc2c1C(c1c(C)nn(-c3ccccc3)c1Cl)C(C#N)=C(N)O2 (stereo not given) | 0.27%
19 | Cc1ccc(N/N=C2\COC(C)(C)CC2=O)cc1 | 1.13%
20 | Cc1ccc(C(=O)CS(C)(=O)=O)cc1 | 4.03%
21 | CCOc1cc(CNCc2ccccn2)ccc1OCC(=O)NC(C)(C)C | 2.66%
22 | NC(=O)CC[C@@H]1NC(=O)[C@H](CO)NC(=O)c2cc([N+](=O)[O-])cc(I)c2NCC[C@@H](C(N)=O)NC1=O | 0.11%
23 | Cc1ccc(C2=NN(C)c3nc4ccccc4n3C2)cc1 | 18.8% (active)
24 | O=C(NC1CC1)c1cccc(Br)c1 | 1.02%

Row | SMILES | inhibition
25 | Cc1nn2c3ccccc3nc2n(C)c1=O | 10.8%
26 | N#Cc1c(NC(=O)CCCN2C(=O)c3ccccc3C2=O)oc(-c2ccccc2)c1-c1ccccc1 | 20.4% (active)
27 | CN(C)CCNC(CC(=O)Nc1ccc(Cl)c(Cl)c1)C(=O)O (stereo not given) | 0.54%
28 | C/C(Cc1ccccc1)=N\NC(=O)CNC(=O)c1cccc(Br)c1 | 2.91%
29 | S=C(NCC1COc2ccccc2O1)Nc1ccc(Br)cc1 (stereo not given) | 6.55%
30 | COc1ccc(OCCCC(=O)NCCc2ccccc2)cc1 | 4.05%
31 | Brc1ccc(-c2csc(N/N=C/c3ccc4c(c3)OCO4)n2)cc1 | -1.38%
32 | CC(Sc1nc2ccccc2c(=O)n1Cc1ccco1)C(=O)c1ccccc1 (stereo not given) | 6.17%
33 | Cc1cc(C)cc(OCC(=O)Nc2nc3ccc([N+](=O)[O-])cc3s2)c1 | 1.9%
34 | O=C(Nc1ccccc1N1CCN(c2ccccc2)CC1)c1cccc(F)c1 | 19.2% (active)
35 | Cc1ccc(S(=O)(=O)c2ccc(Cl)cc2)cc1S(=O)(=O)NC(C(=O)O)C(C)C (stereo not given) | -0.6%
36 | COc1ccc(Cl)cc1NC(=O)COC(=O)C(CC(C)C)N1C(=O)C2CC=CCC2C1=O (stereo not given) | 3.69%
37 | CN(C)Cc1ccc(F)cc1Sc1cc(Cl)ccc1Cl | 20.2% (active)
38 | CC1CCCCN1CC(=O)NCc1ccc2c(c1)OCO2 (stereo not given) | 1.99%
39 | CC(C)[C@@H]1NC(=O)c2cc([N+](=O)[O-])cc(I)c2NCCC[C@@H](C(=O)NC(CC(=O)O)C(N)=O)NC(=O)[C@H](CO)NC1=O (stereo not given in full) | 2.25%
40 | COCCn1c(-c2ccc(OC)c(OC)c2)nc2ccccc21 | 1.52%
41 | CC1CN(S(=O)(=O)c2ccc(C(=O)Nc3sccc3C(N)=O)cc2)CC(C)O1 (stereo not given) | -0.61%
42 | Cc1cccc(C(=O)Nc2ccccc2N2CCN(c3ccc(F)cc3)CC2)c1 | 8.99%
43 | O=C1OC(/C=C/c2ccccc2)=NC/1=C/c1ccco1 | 0.56%
44 | N#Cc1ccc(C(c2nnnn2CCc2ccccc2)N2CCCCCC2)cc1 (stereo not given) | 17.9% (active)
45 | COc1cc(/C=C/C(=O)O)cc(S(=O)(=O)Nc2ccccc2SC)c1OC | 1.33%
46 | O=C(CNC(c1ccccc1)c1ccccc1)Nc1ccc(F)cc1 | 7.16%
47 | CCCCOc1ccc(C(=O)NN2CCN(C)CC2)cc1 | 0.95%
48 | CCn1cc(CNC(=O)c2cc([N+](=O)[O-])c(C)c([N+](=O)[O-])c2)cn1 | 2.2%

Row | SMILES | inhibition
49 | CCCCNC(=O)C1(c2ccc(OC)cc2)CCOCC1 | 3.6%
50 | COc1ccc(CCNC(=O)CSc2nnc(-c3cccc(F)c3)o2)cc1OC | -1.35%
51 | Cc1ccc(CCC(=O)Nc2ncc(Cc3cc(Cl)ccc3Cl)s2)o1 | 24.4% (active)
52 | CCOc1ccc(C(O)Cc2nc3ccccc3n2C)cc1 (stereo not given) | 0.15%
53 | CNC(=S)NNC(=O)c1sccc1OCc1ccccc1 | -0.16%
54 | Cc1ccccc1NC(=O)c1ccc(COc2ccc3c(C)cc(=O)oc3c2)cc1 | 1.18%
55 | COc1ccc(-c2nn(-c3ccccc3)cc2C(=O)Nc2nccs2)cc1OC | 17.6% (active)
56 | O=C(O)/C(=C/c1cccnc1)NC(=O)c1ccccc1 | 0.95%
57 | O=C(NCCCO)/C(=C\C=C\c1ccccc1)NC(=O)c1ccccc1Cl | 1.12%
58 | c1ccc2c(c1)OCC(CNc1ncnc3nc[nH]c13)O2 (stereo not given) | -0.22%
59 | COc1cccc(NC(=O)CC(c2ccc(OC(C)C)cc2)c2ccccc2OC)c1 (stereo not given) | 4.56%
60 | Cc1nnc(NC(=O)/C=C/c2ccco2)s1 | 10.7%
61 | Nc1nc(SCc2ccc([N+](=O)[O-])cc2)c2ncn(C3OC(CO)C(O)C3O)c2n1 (stereo not given) | 1.64%
62 | COc1ccc(NC(=O)c2ccc(C#CC(C)(C)O)cc2)cc1 | -0.31%
63 | NC(=O)CC[C@@H]1NC(=O)[C@@H]2CCCN2C(=O)c2cc([N+](=O)[O-])cc(F)c2NCCC[C@@H](C(N)=O)NC1=O | -1.38%
64 | O=C(Nc1cccc(S(=O)(=O)N2CCCCC2)c1)c1ccc2c(c1)OCO2 | 3.64%
65 | O=C1CC(c2cccc(Cl)c2)CC(O)=C1C=Nc1ccccc1 (stereo not given) | 18.4% (active)
66 | COCCNC(=O)C(c1ccc(C)o1)N(Cc1ccccc1)C(=O)Cn1nnc2ccccc21 (stereo not given) | 2.71%
67 | O=C(NC(Nc1nc2ccc([N+](=O)[O-])cc2s1)(C(F)(F)F)C(F)(F)F)c1ccccc1 | 29.6% (active)
68 | Cc1ccc(NC(=O)CC2S/C(=N/N=C3\CCCc4ccccc43)NC2=O)cc1 (stereo not given) | -0.03%
69 | Cc1cc(C)n(CC(O)CN(c2ccccc2)S(=O)(=O)c2ccc3ccccc3c2)n1 (stereo not given) | -0.03%
70 | CC1CCN(C(=O)c2ccc(S(=O)(=O)Cc3cc(F)ccc3F)c([N+](=O)[O-])c2)CC1 | -1.09%
71 | CCC(=O)Nc1nc2ccccc2n1Cc1ccccc1C | 3.41%
72 | CC(C)CNC(=S)NC(=O)c1ccc(Cl)cc1 | 6.88%

Row | SMILES | inhibition
73 | C/C(=C/C(=O)N1CCN(C)CC1)C(=O)O | 1.55%
74 | CCOC(=O)Cc1csc(SCC(=O)NC(C)C23CC4CC(CC(C4)C2)C3)n1 (stereo not given) | 5.04%
75 | Cc1ccccc1OCC(=O)Nc1nc(C)c(C(=O)N(C)C)s1 | 5.58%
76 | COC(=O)c1cc(C(=O)CSc2nc(C)cc(C)n2)ccc1O | 4.06%
77 | CN(CC(=O)Nc1ccc(S(=O)(=O)N2CCCC2)cc1)Cc1ccc(Cl)c(Cl)c1 | 1.24%
78 | COc1ccc(/C(N)=N/OC(=O)Cc2ccccc2)cc1 | 4.03%
79 | CCCc1nc(SCC(=O)Nc2ccccc2OC)c2c(=O)n(C)c(=O)n(C)c2n1 | 21.6% (active)
80 | N/C(=N\OC(=O)CCc1ccccc1)c1ccc(Cl)cc1 | 4.22%
81 | CCCn1c(C(O)c2cc(OC)ccc2OC)nc2ccccc21 (stereo not given) | 4.69%
82 | COc1ccc(/C=C/C(=O)NC(=S)NN2CCCCC2c2cccnc2)cc1 (stereo not given) | 44% (active)
83 | COc1ccc(NC(=O)/C(Cl)=C(/Cl)S(=O)Cc2ccc(C)cc2)cn1 (stereo not given) | 52% (active)
84 | COc1cc2c3c(c1)/C(=C1/SC(=S)NC1=O)C(=O)N3C(C)(C)C=C2C | -1.35%
85 | CCOc1ccc(C(=O)Nc2nccs2)cc1[N+](=O)[O-] | -0.69%
86 | COc1ccc(-c2nn(-c3ccccc3)cc2/C=N/Nc2ccccn2)cc1OC | 9.59%
87 | O=S(=O)(Cc1cc(Sc2ccccc2)nc(-c2ccccc2)n1)c1ccccc1 | 32.1% (active)
88 | O=C(COC(=O)/C(=C/c1cccs1)c1cccs1)NCc1ccccc1Cl | 5.33%
89 | O=C(Nc1nnc(SCc2c(Cl)cccc2Cl)s1)C1CCCO1 (stereo not given) | 22.4% (active)
90 | O=C(CN1C(=O)NC2(CCCCCC2)C1=O)NCc1cccs1 | -3.2%
91 | CC(=O)NC(C)c1nc2ccccc2n1Cc1ccccc1F (stereo not given) | 2.02%
92 | COc1cc(NC(=O)c2cc([N+](=O)[O-])ccc2Br)ccc1NC(=O)c1ccco1 | 31.7% (active)
93 | Cc1cc(=O)oc2cc(OCC3CC(c4ccccc4Cl)=NO3)ccc12 (stereo not given) | 10.7%
94 | Nc1nnc(SCC(=O)Nc2ccc3nc(SCC(=O)Nc4ccccc4)sc3c2)s1 | 4.56%
95 | NC(=O)COc1ccc2c3c(c(=O)oc2c1)CCCCC3 | 0.83%
